Drawing on PubChem BioAssay (NCI), this text covers growth for 17 compounds.

The panel holds about 83,000 compounds, 20% with a hit somewhere; the sample as a whole holds those more often.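 Plates (96-well) were seeded with cells, treated with compound at one concentration, and incubated for 48 hours before percent growth was determined.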 Values without a mark were called inactive. Activity calls are given as the source filed them. Rule for the calls: active = growth percent below 10; inactive = the rest.

Among the test systems are T-47D breast; BT-549 breast; MDA-MB-435 melanoma; SW-620 colon; MCF7 breast; HCT-116 colon; HCC-2998 colon.
What all share (test): NCI-60 one-dose screen, 48 h (100 = growth as untreated, 0 = no growth, -100 = all killed)
What all share (settings): 10 µM

Take `O=C(CCCSc1nc(-c2ccc(Cl)cc2)cc(-c2ccc(Cl)cc2)n1)NO`: the growth in the assay on T-47D breast was 24.6%; in the assay on BT-549 breast, 31.9%; with MDA-MB-435 melanoma, 24%; in the assay with SW-620 colon, 23.9%; in the assay on MCF7 breast, 2.7% (active); in the assay on HCT-116 colon, 11.5%. The growth in the assay on HCC-2998 colon was 7.09% (active).

For the compound `Cc1cc(Cl)ccc1Nc1nc(C(F)(F)F)ccc1C(=O)N/N=C/c1c(Cl)cccc1Cl`, the growth was -13.3% (active) in the assay on T-47D breast; -15% (active) with BT-549 breast; 10.5% in the assay with MDA-MB-435 melanoma; 6.12% (active) in the assay with SW-620 colon; 7.7% (active) in the assay with MCF7 breast; 1.5% (active) with HCT-116 colon. Also, the growth in the assay with HCC-2998 colon was 19.5%.

`O=C(N/N=C/c1ccc(Cl)cc1)c1ccccc1Nc1cccc(C(F)(F)F)c1`: the growth with T-47D breast is 109%; in the assay on BT-549 breast, 60.2%; in the assay on MDA-MB-435 melanoma, 53%; in the assay with SW-620 colon it was 79.6%; with MCF7 breast it was 85.2%; in the assay on HCT-116 colon, 66.1%. Also, in the assay on HCC-2998 colon, the growth was 103%.

With `CC(C)=CCC/C(C)=C/CC/C(C)=C/CC/C=C(\C)CC/C=C(\C)CCC(=O)Nc1ccn(C2OC(CO)C(O)C2(F)F)c(=O)n1` (centres undefined), the growth was 41% in the assay on T-47D breast; 18.3% in the assay on BT-549 breast; 29.9% in the assay with MDA-MB-435 melanoma; 33.6% with SW-620 colon; 21.8% with MCF7 breast; 20.3% in the assay on HCT-116 colon. Besides, in the assay on HCC-2998 colon, the growth is 82.4%.

With `O=C(CSc1nnc(-c2cccnc2SCc2ccccc2)o1)Nc1nc(Cl)cc(Cl)n1`, the growth is 98.5% in the assay on T-47D breast; 102% in the assay with BT-549 breast; 105% with MDA-MB-435 melanoma; 103% in the assay on SW-620 colon; 92% in the assay with MCF7 breast; 97.3% with HCT-116 colon. For the same compound, the growth with HCC-2998 colon was 103%.

As for `S=C(SSC(=S)N(c1ccccc1)c1ccccc1)N(c1ccccc1)c1ccccc1`, the growth with T-47D breast was 97.3%; with BT-549 breast, 109%; in the assay with MDA-MB-435 melanoma, 104%; with SW-620 colon, 108%; in the assay with MCF7 breast, 98.8%; in the assay with HCT-116 colon it was 100%. The growth with HCC-2998 colon was 101%.

Take `O=C(CCCCNC(=O)c1nc(-c2ccccc2)n(-c2ccccc2)n1)NO`: the growth is 35% with T-47D breast; 94.7% in the assay with BT-549 breast; 79.2% with MDA-MB-435 melanoma; 64.4% in the assay with SW-620 colon; 67.6% with MCF7 breast; 54.6% in the assay with HCT-116 colon. Moreover, the growth in the assay on HCC-2998 colon is 94.4%.

Regarding `COc1ccc(C(=O)c2ccccc2CN2C(=O)c3ccccc3C2=O)cc1`, the growth in the assay on T-47D breast is 90.6%; in the assay with BT-549 breast, 112%; in the assay on MDA-MB-435 melanoma, 108%; in the assay on SW-620 colon, 99%; in the assay with MCF7 breast, 102%; in the assay with HCT-116 colon, 101%. Further, the growth with HCC-2998 colon is 105%.

Turning to `CCn1c(SCc2ccc(C)cc2)nnc1-c1nn(-c2ccc(Cl)cc2Cl)c(-c2ccc(Cl)cc2)c1C`, the growth with T-47D breast was -8.15% (active); in the assay with BT-549 breast it was -7.34% (active); with MDA-MB-435 melanoma, 19.7%; in the assay with SW-620 colon it was 20.4%; with MCF7 breast, 4.46% (active); in the assay with HCT-116 colon, 1.74% (active). Moreover, the growth with HCC-2998 colon was 23.4%.

As for `CCN(CC)CCN1c2nc3ccccc3cc2Sc2cc3ccccc3nc21`, the growth in the assay on T-47D breast is 73.5%; in the assay with BT-549 breast, -92.4% (active); in the assay on MDA-MB-435 melanoma it was -25% (active); in the assay on SW-620 colon, -29.7% (active); in the assay with MCF7 breast, -100% (active); in the assay with HCT-116 colon, -45.4% (active). Also, the growth in the assay on HCC-2998 colon was -99% (active).

Turning to `COc1ccc(Cl)cc1Nc1nc(C(F)(F)F)ccc1C(=O)N/N=C/c1ccc(Cl)cc1`, the growth in the assay with T-47D breast was 37.6%; with BT-549 breast it was 36.9%; in the assay with MDA-MB-435 melanoma, 59.2%; with SW-620 colon, 30.9%; with MCF7 breast it was 23.6%; in the assay on HCT-116 colon it was 21.4%. The growth in the assay with HCC-2998 colon is 59.4%.

Turning to `O=C(Nc1cc(Cl)cc2c1-c1ccc(Cl)cc1C2O)C(Cl)Cl` (centres undefined), the growth is 54.1% with T-47D breast; 95.3% with BT-549 breast; 79.2% in the assay with MDA-MB-435 melanoma; 79.5% with SW-620 colon; 64.5% with MCF7 breast; 51.1% in the assay on HCT-116 colon. Also, the growth with HCC-2998 colon was 95.2%.

Turning to `COCCn1cc(-c2nc(-c3cccnc3)cs2)c2cc(F)ccc21`, the growth in the assay on T-47D breast was 87.7%; in the assay with BT-549 breast, 93%; with MDA-MB-435 melanoma it was 79.9%; with SW-620 colon it was 99.4%; in the assay on MCF7 breast it was 102%; in the assay with HCT-116 colon, 102%. Moreover, the growth with HCC-2998 colon was 102%.

Take `COc1ccccc1/C=N\N/C(N)=N\N=C\c1ccccc1OC`: the growth with T-47D breast is 60.9%; in the assay with BT-549 breast, -4.14% (active); in the assay with MDA-MB-435 melanoma, -39.2% (active); with SW-620 colon, 13.1%; in the assay with MCF7 breast, 11.3%; with HCT-116 colon, 5.25% (active). In addition, the growth in the assay on HCC-2998 colon is 5.64% (active).

Regarding `CC(C)C1=C(O)C2=C(C(=O)C1=O)[C@@]1(C)CCCC(C)(C)[C@@H]1CC2`, the growth in the assay on T-47D breast is 67.7%; with BT-549 breast, 106%; in the assay on MDA-MB-435 melanoma, 75.4%; in the assay on SW-620 colon, 55.4%; in the assay on MCF7 breast, 66.4%; in the assay on HCT-116 colon, 58%. For the same compound, the growth in the assay with HCC-2998 colon was 53.8%.

As for `O=C(N/N=C/c1c(Cl)cccc1Cl)c1ccccc1Nc1cccc(C(F)(F)F)c1`, the growth was 94.4% with T-47D breast; 81.3% in the assay with BT-549 breast; 110% with MDA-MB-435 melanoma; 96.2% with SW-620 colon; 94.7% in the assay with MCF7 breast; 93.1% with HCT-116 colon. For the same compound, the growth in the assay with HCC-2998 colon is 117%.

Regarding `CN1CCc2c(sc3nc4n(-c5ccc(Cl)cc5)c(=O)[nH]n4c(=O)c23)C1`, the growth is 87.6% in the assay with T-47D breast; 94% with BT-549 breast; 103% with MDA-MB-435 melanoma; 109% with SW-620 colon; 91.7% in the assay on MCF7 breast; 89.1% in the assay with HCT-116 colon. The growth in the assay with HCC-2998 colon was 102%.
